M1 antag: human M1 muscarinic receptor antagonists, primary screen, CHO-K1 cells, Fluo-8 calcium fluorescence, 1536-well. inhibition, % at 3 µM. CHO-K1 hM1, ACh EC80 antagonist. hit rate 1.3% among 360,000. AID 588852, 2011;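 active means percent inhibition above its own plate's cutoff, namely the mean of that plate's compound wells plus 3 SD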;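 further: peak over basal fluorescence ratio during 140 s after agonist addition; 0% = ACh EC80 plus DMSO and 100% = DMSO alone without agonist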
Target sequence (P11229 whole entry, looked up): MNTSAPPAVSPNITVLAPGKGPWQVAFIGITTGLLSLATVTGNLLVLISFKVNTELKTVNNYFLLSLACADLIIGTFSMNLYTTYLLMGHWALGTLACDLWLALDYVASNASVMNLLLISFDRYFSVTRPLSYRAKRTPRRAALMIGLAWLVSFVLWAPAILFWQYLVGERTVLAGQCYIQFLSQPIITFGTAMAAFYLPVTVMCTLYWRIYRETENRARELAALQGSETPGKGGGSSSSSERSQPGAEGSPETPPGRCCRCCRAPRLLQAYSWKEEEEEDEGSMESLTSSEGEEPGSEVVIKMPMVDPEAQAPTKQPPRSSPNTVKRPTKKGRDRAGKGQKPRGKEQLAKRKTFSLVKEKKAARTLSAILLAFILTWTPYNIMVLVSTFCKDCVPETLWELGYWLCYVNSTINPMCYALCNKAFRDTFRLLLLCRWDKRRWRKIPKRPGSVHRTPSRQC
CHO-K1 Ca antag: nonselective inhibitor or artifact in parental CHO-K1 cells; hit rate 0.6% among 360,000; ATP-induced calcium, Fluo-8 fluorescence; inhibition, % at 3 µM;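 active means inhibition above a per-plate cutoff, the plate's mean sample inhibition plus 3 SD, cut at about 24% in these data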;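 further: 0% = DMSO plus EC80 ATP and 100% = DMSO alone without ATP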
M1 PAM parental: nonselective calcium activators in parental CHO-K1 cells, primary screen, counter-screen for M1 PAM project, cell-based, Fluo-8 calcium fluorescence, full deck, 1536-well; ATP EC20; 0% at ATP EC20, 100% at ATP max; activation, % at 3 µM; hit rate 0.02% among 360,000; AID 602247, 2012;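 active means activation above the run cutoff, the mean activation of all test compounds plus 3 SD, cut at about 40% in these data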;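 further: peak over basal fluorescence ratio in a 140 s read after ATP addition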
CHO-K1 Ca ag: counter-screen for M1 agonists: effect in parental CHO-K1 cells; hit rate 0.48% among 360,000; Fluo-8 calcium fluorescence; scaled to maximal ATP response, vehicle zero; activation, % at 3 µM; AID 602248, 2012; in the data active means activation above about 15%;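 further: untransfected CHO-K1 host cells lacking M1 receptor as counterscreen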
M1 ag: human M1 muscarinic receptor agonists, primary screen, Fluo-8 calcium fluorescence, CHO-K1 cells, HTS; CHO-K1 hM1, agonist mode; 0% DMSO, 100% acetylcholine EC100; activation, % at 3 µM; hit rate 0.33% among 360,000; AID 588814, 2011;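 active means activation above the run's mean compound activation plus 3 SD, cut at about 16% in these data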;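 further: peak over basal fluorescence ratio within a 140 s kinetic read after compound addition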
CHRM1 PAM: human M1 muscarinic receptor positive allosteric modulators, primary screen, CHO-K1 cells, Fluo-8 calcium fluorescence, 1536-well; CHO-K1 hM1, ACh EC20; 0% = ACh EC20, 100% = maximal ACh; activation, % at 3 µM; hit rate 0.088% among 360,000; AID 588819, 2011; in the data active means activation above about 19%, passing the limit was not always enough
The depositor's hits bear a star; . = no result shown. An excerpt weighted towards active compounds, which were near 2.3% of everything screened.

SMILES | M1 antag | CHO-K1 Ca antag | M1 PAM parental | CHO-K1 Ca ag | M1 ag | CHRM1 PAM
COc1ccc(-c2coc3c(C(=O)NCc4ccc(OC)c(OC)c4)cccc23)c(C)c1 | 44* | 23 | 1 | 13 | 3 | -19
COCCCN1C(=O)C(CC(=O)NCCc2ccccn2)CC(C(=O)N2CCCCCC2)=C1C (stereo unspecified) | . | -15 | -2 | 1 | . | .
COc1ccc(/C(C)=N/NC(=O)C(NC(=O)c2ccccc2)c2n[nH]c(=O)c3ccccc23)c(OC)c1 (stereo unspecified) | -1 | -8 | 20 | 2 | -3 | 6
Cc1ccc(CNC(=O)c2ccc(Cl)cc2[N+](=O)[O-])cc1 | 13 | 26* | -8 | 0 | -4 | -10
Cc1cccc(C)c1NC(=O)C1CCCN(CCCc2ccccc2)C1 (stereo unspecified) | 97* | -4 | 16 | 2 | -7 | -24
CC(CCc1ccc(O)cc1)NC(c1ccccc1)c1ccc(Cl)cc1 (stereo unspecified) | -15 | -4 | 1 | 0 | -10 | 1
Cc1cc(NC(=O)CSc2nnc(-c3cccc(Cl)c3)o2)no1 | -3 | 12 | -16 | 1 | 0 | 4
Cc1cc(=O)[nH]c(=S)n1-c1ccccc1 | -5 | -31 | 23 | 0 | -2 | 0
CCOC(=O)C1CCN(Cc2ccc(C(=O)OC)cc2)CC1 | 67* | -16 | 14 | 0 | 43* | -20
N#CCCN1CCN(CCC#N)C1=S | 1 | -6 | -1 | 1 | 16* | -3
Cc1oc(-c2ccc(Cl)cc2)nc1CS(=O)CC(=O)NCc1ccccn1 (stereo unspecified) | -23 | -14 | 17 | 0 | -3 | 13
COc1ccc(-c2cc(-c3ccccc3O)[nH]n2)cc1OC | 31* | 25* | -9 | 0 | -3 | -8
COc1ccc(CNC(C)CCc2ccccc2)cc1 (stereo unspecified) | -18 | -2 | -9 | 0 | -10 | 2
CCc1nnc(SCC(=O)NC2CCCCC2)nc1CC | -13 | -20 | 28 | 1 | -4 | 15
O=C(c1cc2ccccc2[nH]1)N1CCOCC1 | 1 | 2 | 20 | 0 | -13 | -3
CCCCCNCc1ccc(Br)cc1 | 5 | 0 | -11 | 1 | 7 | 3
O=C(NCCc1ccccc1)c1cc(-c2ccccc2)c(N2CCOCC2)s1 | -1 | -13 | 1 | 0 | 9 | 11
CC1(C)C2CCC(C2)C1(C)NC(=O)C[N+](C)(C)C (stereo unspecified) | -4 | -7 | 1 | 23* | 5 | 11
O=C1C2CC=CCC2C(=O)N1c1ccc(N2CCN(c3ccccn3)CC2)c([N+](=O)[O-])c1 (stereo unspecified) | 27 | 8 | -20 | 9 | 1 | -13
CCN=C1SC(C(=O)Nc2cccc(Br)c2)CC(=O)N1CC (stereo unspecified) | 30* | 16 | -1 | 8 | -3 | -15
O=S(=O)(c1ccccc1)N1CCC(O)(CSc2ccc(Cl)cc2)CC1 | 27 | 29* | -16 | 6 | 1 | -7
CCc1ccccc1NC(=S)NC1CC2CCC(C1)N2Cc1ccco1 (stereo unspecified) | -24 | 1 | -7 | 0 | -7 | 6
C=CCC1(CC=C)CCCN1C(=O)c1cc(COc2cncc(Cl)c2)on1 | 40* | 22 | 1 | 10 | -1 | -13
COc1cc(C(=O)Oc2cccc(Nc3ncnc4ccccc34)c2)cc(OC)c1OC | 41* | 11 | -3 | 11 | 0 | -20
CCOC(=O)NC(=O)/C(C#N)=C/c1ccc(N(C)C)cc1 | -4 | 3 | 2 | 9 | 3 | 8
SMILES | M1 antag | CHO-K1 Ca antag | M1 PAM parental | CHO-K1 Ca ag | M1 ag | CHRM1 PAM
O=C(CN1CCN(Cc2ccccc2)CC1)N/N=C/c1ccc(Br)s1 | -4 | -3 | 8 | 9 | -4 | 2
O=C(Nc1ccc(S(=O)(=O)N2CCCC2)cc1)c1cc(F)c(F)cc1Cl | -13 | -8 | 10 | 2 | -4 | 7
O=C(NCCCN1CCOCC1)/C(=C/c1cccs1)NC(=O)c1ccccc1 | 2 | -14 | 28 | 0 | -6 | 3
O=C(CNC(=S)N(Cc1ccccc1Cl)C1CCCC1)NCCN1CCOCC1 | -5 | -18 | 15 | 1 | -1 | 7
CCCCCCN1CC(=O)N2Cc3[nH]c4ccccc4c3C[C@H]2C1=O | -11 | -11 | -4 | 2 | -2 | 10
COc1ccc(Cl)cc1Cn1c(C)c(C(=O)NCc2ccc(C#N)cc2)sc1=O | 44* | -5 | 8 | 4 | -3 | -32
CC[C@H]1c2[nH]c3ccccc3c2C[C@H]2C(=O)N(c3ccc(F)cc3)C(=O)N21 | 10 | 24* | -15 | 1 | -3 | -8
CCN1CCN(c2nc(-c3ccccc3)c3ccccc3n2)CC1 | 47* | -25 | 25 | 3 | -11 | -29
CC(C)(C)C1CCC2(CC1)C(C#N)=C(SCC(=O)Nc1ccccc1)NC(=O)C2C#N (stereo unspecified) | 20 | 27* | -1 | 10 | 5 | -12
CCCCOc1ccc(C(=O)NCC(=O)N2CCN(Cc3ccc4c(c3)OCO4)CC2)cc1 | 30* | 5 | -19 | 2 | -6 | -16
CS(=O)(=O)NCCNc1ccc(Cl)cc1[N+](=O)[O-] | 23* | -1 | 11 | 6 | -5 | -20
Cc1ccc(CN2CCN(Cc3ccc(-n4cccn4)cc3)CC2CCO)cc1 (stereo unspecified) | -15 | -5 | 7 | 0 | -14 | 9
CCCCOC(=O)n1c(=O)oc2ccccc21 | 1 | 2 | -3 | 0 | -2 | -2
Cc1c(C(c2cc3c(cc2Br)OCO3)c2c(C)n(C)n(-c3ccccc3)c2=O)c(=O)n(-c2ccccc2)n1C | 39* | -11 | 7 | 0 | -8 | -21
CCOC(=O)C1CCCN(CCC(=O)Nc2cccc(Cl)c2C)C1 (stereo unspecified) | 24 | -6 | 5 | 1 | 22* | -16
COc1cc(CN2CCCC(C(=O)c3ccc(C(C)(C)C)cc3)C2)cc(OC)c1O (stereo unspecified) | 9 | -7 | -4 | 1 | -10 | -15
CN1CCC(OC(c2ccccc2)c2ccccc2)CC1 | 100* | -3 | -5 | 0 | -8 | -26
